Measured values as given in the supplement of paper PMC11732987, “Enantioselective OTUD7B fragment discovery through chemoproteomics screening and high-throughput optimisation” (Communications Chemistry, 2025).

Columns and labels:
Assay in all cases: log2 ratio of Biotin-Ahx-Ub-VS probe labelling (fragment/DMSO); higher = less target engagement (more negative = stronger competition), active = hit call of the paper (q ≤ 0.05, log2 ratio ≤ -1)
Conditions in all cases: compound concentration: 200 uM; treatment time: 3 h
[1] = biological target: USP34 (UniProt Q70CQ2)
Summary of the method: (§1)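 Each value is an average log2 ratio of fragment to vehicle, tested by unpaired t-test. The underlying Spectronaut label-free quantities were global-median-normalised, and only proteins with ≥2 unique peptides were included. Triplicate HEK293T lysate samples (495 µg) were exposed to fragment at 200 µM or vehicle for 3 h, then to Biotin-Ahx-Ub-VS at 0.5 µM final for 1 h, before NeutrAvidin enrichment of labelled DUBs, LysC and trypsin digestion, and diaPASEF LC-MS/MS.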

[2] = biological target: T1, USP36 (UniProt Q9P275)
T1 sequence (whole entry): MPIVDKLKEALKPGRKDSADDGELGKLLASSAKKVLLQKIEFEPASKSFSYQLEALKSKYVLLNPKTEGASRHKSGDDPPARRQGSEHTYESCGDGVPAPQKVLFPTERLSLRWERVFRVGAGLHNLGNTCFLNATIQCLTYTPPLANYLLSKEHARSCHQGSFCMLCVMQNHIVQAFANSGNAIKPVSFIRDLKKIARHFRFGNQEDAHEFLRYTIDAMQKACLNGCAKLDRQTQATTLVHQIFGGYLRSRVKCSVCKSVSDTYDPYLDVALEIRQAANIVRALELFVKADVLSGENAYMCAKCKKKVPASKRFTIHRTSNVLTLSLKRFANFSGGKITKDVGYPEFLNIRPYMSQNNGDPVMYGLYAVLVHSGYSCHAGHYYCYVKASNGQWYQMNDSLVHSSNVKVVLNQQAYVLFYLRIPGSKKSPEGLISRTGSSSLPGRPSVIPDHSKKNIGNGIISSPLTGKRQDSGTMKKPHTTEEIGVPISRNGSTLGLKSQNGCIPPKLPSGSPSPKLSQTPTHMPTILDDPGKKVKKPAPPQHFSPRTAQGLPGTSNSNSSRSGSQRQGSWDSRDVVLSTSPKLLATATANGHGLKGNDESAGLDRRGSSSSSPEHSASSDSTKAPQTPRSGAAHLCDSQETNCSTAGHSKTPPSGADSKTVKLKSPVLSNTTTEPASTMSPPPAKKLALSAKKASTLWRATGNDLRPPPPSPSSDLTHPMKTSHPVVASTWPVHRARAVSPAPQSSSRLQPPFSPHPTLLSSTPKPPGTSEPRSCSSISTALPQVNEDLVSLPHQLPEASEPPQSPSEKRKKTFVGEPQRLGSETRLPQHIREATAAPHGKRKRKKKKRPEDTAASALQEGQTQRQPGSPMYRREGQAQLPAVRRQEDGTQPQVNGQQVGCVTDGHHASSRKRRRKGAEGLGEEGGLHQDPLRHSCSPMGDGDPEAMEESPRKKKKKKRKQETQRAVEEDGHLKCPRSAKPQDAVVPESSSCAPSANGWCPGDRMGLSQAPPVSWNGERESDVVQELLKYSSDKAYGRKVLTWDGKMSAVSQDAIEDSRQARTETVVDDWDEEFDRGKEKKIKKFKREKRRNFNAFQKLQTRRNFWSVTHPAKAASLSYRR
Summary of the method: as §1

[3] = biological target: T2, USP38 (UniProt Q8NB14)
T2 sequence (whole entry): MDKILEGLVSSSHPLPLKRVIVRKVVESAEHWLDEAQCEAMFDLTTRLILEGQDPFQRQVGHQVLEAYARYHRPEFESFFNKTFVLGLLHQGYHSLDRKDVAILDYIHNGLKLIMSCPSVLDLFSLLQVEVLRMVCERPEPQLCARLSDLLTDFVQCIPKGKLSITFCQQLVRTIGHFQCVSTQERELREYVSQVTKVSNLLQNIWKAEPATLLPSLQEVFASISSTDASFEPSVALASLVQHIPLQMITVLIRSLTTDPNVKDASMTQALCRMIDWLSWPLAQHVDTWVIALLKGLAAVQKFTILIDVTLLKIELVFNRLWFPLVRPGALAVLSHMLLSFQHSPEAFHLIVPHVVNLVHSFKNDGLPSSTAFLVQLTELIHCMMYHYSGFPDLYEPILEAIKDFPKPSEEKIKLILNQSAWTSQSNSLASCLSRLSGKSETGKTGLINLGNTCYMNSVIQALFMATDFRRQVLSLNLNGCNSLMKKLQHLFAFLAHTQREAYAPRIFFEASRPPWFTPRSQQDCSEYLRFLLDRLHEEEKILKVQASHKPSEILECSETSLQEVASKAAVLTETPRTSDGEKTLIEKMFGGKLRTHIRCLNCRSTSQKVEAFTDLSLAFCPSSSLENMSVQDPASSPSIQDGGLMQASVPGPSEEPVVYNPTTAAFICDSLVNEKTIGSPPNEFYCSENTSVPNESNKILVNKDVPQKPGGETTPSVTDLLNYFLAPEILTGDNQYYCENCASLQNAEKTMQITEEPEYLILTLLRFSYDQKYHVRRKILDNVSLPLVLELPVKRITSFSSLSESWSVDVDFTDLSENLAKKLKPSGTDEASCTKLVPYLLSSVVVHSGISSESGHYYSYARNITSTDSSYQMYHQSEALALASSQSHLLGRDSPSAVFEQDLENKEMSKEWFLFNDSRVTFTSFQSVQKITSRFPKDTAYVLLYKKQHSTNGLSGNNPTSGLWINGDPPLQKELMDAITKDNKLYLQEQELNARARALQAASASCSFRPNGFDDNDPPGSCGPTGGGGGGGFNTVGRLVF
Summary of the method: as §1

[4] = biological target: T3, USP39 (UniProt Q53GS9)
T3 sequence (whole entry): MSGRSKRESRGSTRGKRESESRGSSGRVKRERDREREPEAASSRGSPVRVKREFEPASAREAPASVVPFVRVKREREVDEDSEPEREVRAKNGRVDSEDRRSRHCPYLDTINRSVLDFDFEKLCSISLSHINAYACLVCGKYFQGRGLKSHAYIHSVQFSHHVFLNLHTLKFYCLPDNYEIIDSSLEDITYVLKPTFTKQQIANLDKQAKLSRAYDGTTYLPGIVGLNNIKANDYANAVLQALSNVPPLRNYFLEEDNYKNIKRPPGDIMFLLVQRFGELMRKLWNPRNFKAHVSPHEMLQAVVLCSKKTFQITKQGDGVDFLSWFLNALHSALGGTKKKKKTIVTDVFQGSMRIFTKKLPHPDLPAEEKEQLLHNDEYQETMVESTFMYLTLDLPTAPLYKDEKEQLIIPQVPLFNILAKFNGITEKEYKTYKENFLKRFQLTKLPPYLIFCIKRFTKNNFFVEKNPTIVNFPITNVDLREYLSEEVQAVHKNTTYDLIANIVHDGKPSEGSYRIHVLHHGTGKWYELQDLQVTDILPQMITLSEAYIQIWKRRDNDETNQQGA
Summary of the method: as §1

[5] = biological target: T4, USP4 (UniProt Q13107)
T4 sequence (whole entry): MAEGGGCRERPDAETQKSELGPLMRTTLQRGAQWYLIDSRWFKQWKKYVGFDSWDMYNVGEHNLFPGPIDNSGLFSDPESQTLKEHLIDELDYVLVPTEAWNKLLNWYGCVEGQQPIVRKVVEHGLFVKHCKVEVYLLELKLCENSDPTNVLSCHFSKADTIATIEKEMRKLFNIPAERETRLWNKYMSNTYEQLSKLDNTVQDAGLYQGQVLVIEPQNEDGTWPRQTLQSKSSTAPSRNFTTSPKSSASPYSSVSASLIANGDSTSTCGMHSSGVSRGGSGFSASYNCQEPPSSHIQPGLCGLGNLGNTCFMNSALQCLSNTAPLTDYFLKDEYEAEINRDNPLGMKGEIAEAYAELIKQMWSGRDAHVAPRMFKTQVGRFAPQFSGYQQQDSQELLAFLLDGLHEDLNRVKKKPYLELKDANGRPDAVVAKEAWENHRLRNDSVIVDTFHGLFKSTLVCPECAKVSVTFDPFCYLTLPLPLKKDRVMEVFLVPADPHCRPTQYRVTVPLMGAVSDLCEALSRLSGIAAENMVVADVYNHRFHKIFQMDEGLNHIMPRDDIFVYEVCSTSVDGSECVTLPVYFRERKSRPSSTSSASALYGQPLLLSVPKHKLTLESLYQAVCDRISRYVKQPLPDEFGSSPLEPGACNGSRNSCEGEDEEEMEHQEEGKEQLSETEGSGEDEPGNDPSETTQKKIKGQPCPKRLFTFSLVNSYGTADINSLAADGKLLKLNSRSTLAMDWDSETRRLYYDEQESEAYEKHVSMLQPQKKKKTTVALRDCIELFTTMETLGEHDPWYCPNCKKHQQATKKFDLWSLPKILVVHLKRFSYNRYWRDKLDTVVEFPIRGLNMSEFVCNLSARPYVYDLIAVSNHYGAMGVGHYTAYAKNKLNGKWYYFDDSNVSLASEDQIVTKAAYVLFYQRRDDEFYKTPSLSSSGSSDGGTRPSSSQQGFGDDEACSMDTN
Summary of the method: as §1

Measured: log2 ratio of Biotin-Ahx-Ub-VS probe labelling

Chain of USP34 (Q70CQ2 whole entry, the tested form may be a part): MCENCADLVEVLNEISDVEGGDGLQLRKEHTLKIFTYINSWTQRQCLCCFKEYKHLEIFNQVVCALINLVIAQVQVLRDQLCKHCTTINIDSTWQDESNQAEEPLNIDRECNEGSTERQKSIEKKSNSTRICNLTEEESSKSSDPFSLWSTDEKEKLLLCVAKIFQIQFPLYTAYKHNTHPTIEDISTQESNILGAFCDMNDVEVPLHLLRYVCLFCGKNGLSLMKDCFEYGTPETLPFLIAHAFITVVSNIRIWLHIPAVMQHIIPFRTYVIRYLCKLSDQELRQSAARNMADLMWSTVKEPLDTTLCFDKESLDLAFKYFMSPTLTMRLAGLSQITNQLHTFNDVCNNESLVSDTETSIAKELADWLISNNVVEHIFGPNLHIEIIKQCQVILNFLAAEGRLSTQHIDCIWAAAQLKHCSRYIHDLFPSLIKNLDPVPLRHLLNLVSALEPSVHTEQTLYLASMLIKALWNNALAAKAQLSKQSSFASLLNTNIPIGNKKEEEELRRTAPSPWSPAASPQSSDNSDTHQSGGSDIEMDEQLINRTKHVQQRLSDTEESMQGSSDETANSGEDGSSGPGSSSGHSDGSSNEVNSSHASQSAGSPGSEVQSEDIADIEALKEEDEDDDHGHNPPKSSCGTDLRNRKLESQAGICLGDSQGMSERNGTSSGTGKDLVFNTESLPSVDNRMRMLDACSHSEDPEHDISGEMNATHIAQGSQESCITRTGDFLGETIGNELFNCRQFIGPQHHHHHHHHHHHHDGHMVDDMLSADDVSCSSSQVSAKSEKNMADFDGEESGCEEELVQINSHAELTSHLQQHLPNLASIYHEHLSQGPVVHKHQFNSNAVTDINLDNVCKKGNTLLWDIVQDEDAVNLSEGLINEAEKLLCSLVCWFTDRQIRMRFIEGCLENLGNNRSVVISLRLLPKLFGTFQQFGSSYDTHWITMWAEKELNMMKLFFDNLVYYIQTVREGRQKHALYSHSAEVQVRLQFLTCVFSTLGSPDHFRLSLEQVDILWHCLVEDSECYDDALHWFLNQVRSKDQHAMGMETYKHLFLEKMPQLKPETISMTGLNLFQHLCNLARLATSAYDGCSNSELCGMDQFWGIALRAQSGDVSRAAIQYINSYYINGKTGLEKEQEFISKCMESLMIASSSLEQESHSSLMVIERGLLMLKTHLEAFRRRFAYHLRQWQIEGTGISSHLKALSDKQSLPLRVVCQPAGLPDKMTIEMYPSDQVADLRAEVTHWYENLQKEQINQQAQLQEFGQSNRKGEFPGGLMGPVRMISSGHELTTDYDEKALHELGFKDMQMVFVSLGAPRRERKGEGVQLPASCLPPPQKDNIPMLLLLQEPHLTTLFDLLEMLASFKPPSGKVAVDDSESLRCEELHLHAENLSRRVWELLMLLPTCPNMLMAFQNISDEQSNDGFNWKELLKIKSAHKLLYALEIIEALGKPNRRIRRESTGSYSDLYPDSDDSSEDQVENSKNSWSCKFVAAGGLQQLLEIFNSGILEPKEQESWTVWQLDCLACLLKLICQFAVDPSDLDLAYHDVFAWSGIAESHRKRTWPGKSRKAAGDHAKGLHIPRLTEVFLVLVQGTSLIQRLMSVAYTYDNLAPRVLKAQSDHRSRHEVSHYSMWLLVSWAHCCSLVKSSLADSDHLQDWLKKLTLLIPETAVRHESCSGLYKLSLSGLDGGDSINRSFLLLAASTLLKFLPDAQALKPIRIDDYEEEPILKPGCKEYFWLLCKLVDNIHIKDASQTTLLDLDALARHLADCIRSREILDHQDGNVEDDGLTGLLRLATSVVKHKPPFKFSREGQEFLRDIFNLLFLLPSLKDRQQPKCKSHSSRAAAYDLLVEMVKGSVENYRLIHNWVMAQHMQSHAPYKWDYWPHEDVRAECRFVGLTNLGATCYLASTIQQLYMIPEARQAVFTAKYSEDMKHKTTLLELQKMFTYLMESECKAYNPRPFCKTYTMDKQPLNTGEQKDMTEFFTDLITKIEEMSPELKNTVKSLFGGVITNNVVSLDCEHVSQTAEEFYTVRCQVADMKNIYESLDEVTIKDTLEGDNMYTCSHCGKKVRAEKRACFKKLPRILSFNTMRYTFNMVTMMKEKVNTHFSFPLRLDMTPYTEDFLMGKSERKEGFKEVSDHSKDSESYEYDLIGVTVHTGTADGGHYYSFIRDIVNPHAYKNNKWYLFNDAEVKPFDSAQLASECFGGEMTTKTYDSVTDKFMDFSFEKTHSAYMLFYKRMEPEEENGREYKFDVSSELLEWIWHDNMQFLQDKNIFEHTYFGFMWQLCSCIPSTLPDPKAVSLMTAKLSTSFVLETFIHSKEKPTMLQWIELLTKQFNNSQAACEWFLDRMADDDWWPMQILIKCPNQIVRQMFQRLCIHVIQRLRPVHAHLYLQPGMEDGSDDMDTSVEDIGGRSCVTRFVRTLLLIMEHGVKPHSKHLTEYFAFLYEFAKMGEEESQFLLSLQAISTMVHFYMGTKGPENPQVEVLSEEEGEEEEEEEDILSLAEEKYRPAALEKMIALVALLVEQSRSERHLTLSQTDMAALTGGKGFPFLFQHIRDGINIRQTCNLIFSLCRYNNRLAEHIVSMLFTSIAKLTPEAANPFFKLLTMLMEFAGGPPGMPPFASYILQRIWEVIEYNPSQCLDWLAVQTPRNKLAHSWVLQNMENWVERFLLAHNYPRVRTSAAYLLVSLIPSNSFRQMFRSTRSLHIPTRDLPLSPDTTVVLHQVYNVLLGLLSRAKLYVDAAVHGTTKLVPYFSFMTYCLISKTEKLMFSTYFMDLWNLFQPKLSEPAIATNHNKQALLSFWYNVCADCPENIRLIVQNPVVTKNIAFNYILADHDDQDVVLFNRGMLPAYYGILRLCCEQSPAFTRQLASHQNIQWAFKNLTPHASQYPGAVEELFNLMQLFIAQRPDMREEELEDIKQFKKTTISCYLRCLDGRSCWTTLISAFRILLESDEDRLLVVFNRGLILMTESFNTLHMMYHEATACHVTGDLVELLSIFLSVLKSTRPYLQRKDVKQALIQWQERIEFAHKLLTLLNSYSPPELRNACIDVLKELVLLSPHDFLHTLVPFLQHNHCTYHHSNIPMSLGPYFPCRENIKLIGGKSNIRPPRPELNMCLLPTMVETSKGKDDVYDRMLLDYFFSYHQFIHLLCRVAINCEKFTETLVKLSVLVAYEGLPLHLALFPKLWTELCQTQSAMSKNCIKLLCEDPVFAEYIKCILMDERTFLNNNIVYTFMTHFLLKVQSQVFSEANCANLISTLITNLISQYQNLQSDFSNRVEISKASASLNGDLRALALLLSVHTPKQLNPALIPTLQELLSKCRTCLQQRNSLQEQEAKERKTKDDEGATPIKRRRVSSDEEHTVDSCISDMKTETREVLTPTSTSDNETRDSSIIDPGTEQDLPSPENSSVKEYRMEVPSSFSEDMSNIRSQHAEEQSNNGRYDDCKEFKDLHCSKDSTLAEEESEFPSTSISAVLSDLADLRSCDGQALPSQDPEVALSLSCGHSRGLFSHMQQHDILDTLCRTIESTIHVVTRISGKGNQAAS

CCN1C(=O)C2CN(C(=O)CCl)CCN2C1=O (stereo not given)
inactive: [1] 0.053 | [2] -0.271 | [3] -0.0595 | [4] -0.0577 | [5] 0.0781
